From PubChem BioAssay (NCATS) come the findings set out here.

Where “and” joins values, the source holds several entries; their conditions need not be identical. Equal values may be shown once. Inconclusive results are not listed. A number with no mark means an inactive call. Calls of active or inactive are those of the source. The call rests on the fitted dose curve; in most records, active means well fitted inhibition curve with a large enough effect; inconclusive means small, poorly fitted or top-dose-only effect; inactive means no such curve, though single readings can be large or run the other way.
On the % scale 0 is the no-effect control and ±100 the full control effect; potency means the concentration at half of the fitted maximal effect.

Sequence of Cytochrome P450 2D6 (Homo sapiens) (P10635 whole entry, looked up): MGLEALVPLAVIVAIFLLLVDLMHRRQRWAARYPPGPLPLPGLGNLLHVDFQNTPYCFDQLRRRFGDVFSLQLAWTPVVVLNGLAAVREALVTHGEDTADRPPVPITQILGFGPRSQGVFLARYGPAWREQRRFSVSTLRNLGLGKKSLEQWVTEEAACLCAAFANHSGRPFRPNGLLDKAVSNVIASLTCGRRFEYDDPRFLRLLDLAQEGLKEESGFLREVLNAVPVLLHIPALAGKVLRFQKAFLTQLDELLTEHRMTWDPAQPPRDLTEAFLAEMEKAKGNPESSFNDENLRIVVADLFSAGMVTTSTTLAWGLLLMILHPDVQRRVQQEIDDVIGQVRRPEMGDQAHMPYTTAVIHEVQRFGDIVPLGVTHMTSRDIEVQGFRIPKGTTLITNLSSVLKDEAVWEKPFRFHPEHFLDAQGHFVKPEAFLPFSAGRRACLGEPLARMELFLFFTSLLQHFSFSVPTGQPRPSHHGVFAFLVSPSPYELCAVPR

The target in the assay is Cytochrome P450 2D6 (Homo sapiens) (UniProt P10635). Briefly: qHTS Assay for Inhibitors and Substrates of Cytochrome P450 2D6 (AID 891). Further: nearly all actives have a fitted effect of over 60% in size.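 On activity change, negative = inhibition: luciferin methyl ether substrate demethylated by CYP2D6 with NADPH regeneration.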 The following applies: recombinant CYP2D6, luciferin-ME EGE luminescence; series mostly up to 57.1 µM; activity change, negative = inhibition: at the top concentration. Put shortly:
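Luminescent read-out of luciferin formed by 5 nM human CYP2D6 demethylating 30 uM Luciferin-ME EGE (Km level) over 60 min at room temperature after NADPH regeneration addition. Data normalized to full inhibition by 1.43 uM quinidine.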
Consider `O=C(COc1ccc(Cl)cc1)N1CCN(Cc2ccc3c(c2)OCO3)CC1`, for which the Potency is 0.199 µM (active).

Turning to `CN(C)CC/C=C1\c2ccccc2Sc2ccc(Cl)cc21`, the Potency was 2.51 µM (active). For the compound `CCN1CCC[C@H]1CNC(=O)c1c(OC)ccc(Br)c1OC`, the Potency is 0.199 µM (active). As for `COc1c(C)c2c(c(O)c1C/C=C(\C)CCC(=O)O)C(=O)OC2`, the “activity change, negative = inhibition” value was -1.09%.

Regarding `Cc1cccc(C)c1NC(=O)CN1CCN(CCCC(c2ccc(F)cc2)c2ccc(F)cc2)CC1`, the Potency is 5.01 µM (active). On the same count and under the same terms, next, `CN(C(=O)CN(CCO)CC(=O)N(C)C(C)(C)Cc1ccccc1)C(C)(C)Cc1ccccc1`: 3.16 µM (active); `O=C(CCCN1CCC(O)(c2ccc(Br)cc2)CC1)c1ccc(F)cc1`: 3.98 µM (active). Still for that read-out and setting: next, `CN1CCC(=C2c3ccccc3Sc3ccccc32)CC1`: 3.98 µM (active); `OC(CCN1CCCCC1)(c1ccccc1)c1ccccc1`: 5.01 µM (active) and 1.26 µM (active). On the same count and under the same terms, next, `COc1ccc(CCN2CCC(Nc3nc4ccccc4n3Cc3ccc(F)cc3)CC2)cc1`: 7.94 µM (active); `CCCCOc1ccc(C(=O)CCN2CCCCC2)cc1`: 5.01 µM (active).
